PubChem BioAssay
Several values for one entry are separate records, joined by “and”; a condition that tells them apart may be missing. Identical values can stand only once. Activity calls are given as the source filed them.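 The calls were made as follows, unless noted: active = compounds whose cell count with miR-34 switched on is under 0.7 times the count with it off; inactive = the rest.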

Experiments:
[1] = sensitizers of A549 cells to miR-34 induction, primary screen, imaging, A549 dox-inducible miR-34, nuclei and caspase counts (AID 1347080); settings: A549 miR-34 inducible, Hoechst nuclei count, 48 h
[2] = survival rescue of mitochondrial mutant cells in low glucose, primary screen, MELAS cybrids, Rieske KO mouse fibroblasts, CellTiter-Glo (AID 1508586;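 active = mean z-score across replicates of 1.96 or higher in either the MELAS or the Rieske mutant cell line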;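 also: z relative to plate mean and SD of compound and empty wells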)
[3] = stronger effect = lower value, cell number ratio, induced over uninduced
[4] = measured here: relative caspase fold change +Dox/-Dox
[5] = measured here: total cells with miR-34 induction, stronger effect = lower value
[6] = measured here: total cells without miR-34 induction
[7] = MELAS cybrid survival, CellTiter-Glo 48 h, stronger effect = higher value
[8] = Rieske KO mouse fibroblast survival, CellTiter-Glo 72 h
Also: test concentration not given here.

Row | Compound | fold change [1, 3] | fold change [1, 4] | cell count [1, 5] | cell count [1, 6] | z-score [2, 7] | z-score [2, 8]
1 | CCOc1ccc(Cc2cc(C3OC(CO)C(O)C(O)C3O)ccc2Cl)cc1 (configuration not stated) | 0.916 (inactive) | 0.801 | 7650 | 8340 | 0.52 (inactive) | -0.097
2 | CC(C)Oc1ccc(-c2cnc3c(-c4ccnc5ccccc45)cnn3c2)cc1 | 0.806 (inactive) | 0.45 | 5470 | 6780 | -0.164 (inactive) | 0.555
3 | CC(C)C(=O)Oc1ccc(CO)cc1C(CCN(C(C)C)C(C)C)c1ccccc1 (configuration not stated) | 0.941 (inactive) | 0.385 | 8240 | 8760 | 0.0306 (inactive) | 0.055
4 | CN(C)C(=O)Nc1cccc(-c2ccc(N(C)C)cc2)c1 | 0.935 (inactive) | 0.582 | 7650 | 8180 | -0.267 (inactive) | -1.04
5 | COc1cccc2c1C(=O)c1c(O)c3c(c(O)c1C2=O)C[C@@](O)(C(=O)CO)C[C@@H]3OC1CC(N)C(OC2CCCCO2)C(C)O1 (some centres not stated) | 1.07 (inactive) | 1.21 | 1240 | 1150 | 3.19 (active) | -0.724
6 | CC1COC(Nc2ccc3ncnc(Nc4ccc(OCc5nccs5)c(Cl)c4)c3c2)=N1 (configuration not stated) | 0.841 (inactive) | 0.704 | 6940 | 8260 | 0.156 (inactive) | -0.466
7 | CC(C)N(CC1OC(n2cnc3c(N)ncnc32)C(O)C1O)C1CC(CCc2nc3ccc(C(C)(C)C)cc3[nH]2)C1 (configuration not stated) | 0.923 (inactive) | 0.796 | 8950 | 9700 | -0.166 (inactive) | -0.146
8 | CCn1cc(NC(=S)Nc2cc(Cl)ccc2OC)c(C(N)=O)n1 | 0.929 (inactive) | 0.479 | 8480 | 9130 | -0.357 (inactive) | 0.0626
9 | COc1ccc(C2CC(=O)c3c(O)cc(OC4OC(COC5OC(C)C(O)C(O)C5O)C(O)C(O)C4O)cc3O2)cc1O (configuration not stated) | 0.944 (inactive) and 0.996 (inactive) | 0.804 and 0.887 | 9100 and 9620 | 9630 and 9660 | -0.317 (inactive) and -0.329 (inactive) | 0.0192 and 0.287
10 | CC(OC1OCCN(Cc2n[nH]c(=O)[nH]2)C1c1ccc(F)cc1)c1cc(C(F)(F)F)cc(C(F)(F)F)c1 (configuration not stated) | 0.911 (inactive) | 3.19 | 7240 | 7950 | 1.33 (inactive) | -2.44
11 | Cn1c(=O)cc(N2CCCC(N)C2)n(Cc2ccccc2C#N)c1=O (configuration not stated) | 0.958 (inactive) | 0.837 | 8510 | 8880 | -0.12 (inactive) | -0.0809
12 | COc1cc(C=CC(=O)C=C(O)C=Cc2ccc(O)c(OC)c2)ccc1O | 0.901 (inactive) | 0.689 | 8110 | 9000 | -0.431 (inactive) | 0.0298
13 | CC1C[C@H]2[C@@H]3CCC4=CC(=O)C=C[C@]4(C)[C@]3(F)C(O)C[C@]2(C)[C@]1(O)C(=O)CO (some centres not stated) | 0.886 (inactive) and 0.91 (inactive) | 0.577 and 0.802 | 5440 and 5070 | 6140 and 5570 | -0.338 (inactive) and -0.534 (inactive) | 0.031 and -0.0341
14 | CC(=O)Nc1cccc2c1c(Sc1ccc(Cl)cc1)c(C)n2CC(=O)O | 0.864 (inactive) | 0.281 | 7890 | 9130 | -0.287 (inactive) | -2.23
15 | COC1C=CO[C@]2(C)Oc3c(C)c(O)c4c(O)c(c5c(nc6cc(C)ccn65)c4c3C2=O)NC(=O)C(C)=CC=CC(C)C(O)C(C)C(O)C(C)C(OC(C)=O)C1C (some centres not stated) | 0.885 (inactive) | 1.2 | 7180 | 8110 | -0.112 (inactive) | 0.022
16 | NC1CC1c1ccc(-c2cccc(O)c2)cc1 (configuration not stated) | 0.891 (inactive) | 0.382 | 7530 | 8450 | -0.398 (inactive) | 0.0465
17 | CCN1C(=CC(C)=O)Sc2ccc(OC)cc21 | 0.889 (inactive) | 0.354 | 6850 | 7700 | 0.342 (inactive) | 1.67
18 | Cc1cc(=O)oc2c(C=O)c(O)ccc12 | 0.88 (inactive) | 0.552 | 8210 | 9320 | -0.241 (inactive) | 0.915
19 | COC1C(=O)[C@]2(C)C(OC)C[C@H]3OC[C@@]3(OC(C)=O)[C@H]2C(OC(=O)c2ccccc2)[C@@]2(O)CC(OC(=O)C(O)C(NC(=O)OC(C)(C)C)c3ccccc3)C(C)=C1C2(C)C (some centres not stated) | 1.03 (inactive) | 0.843 | 2690 | 2620 | 1.6 (inactive) | -0.148
20 | O=C(C=Cc1ccccc1)NC(NC(=S)Nc1ccc(Cl)cc1)C(Cl)(Cl)Cl (configuration not stated) | 0.995 (inactive) | 0.524 | 2510 | 2520 | -0.431 (inactive) | -0.459
21 | Cc1ccc(C(=O)NCCCCCC(=O)Nc2ccccc2N)cc1 | 0.986 (inactive) | 0.44 | 4890 | 4960 | -0.614 (inactive) | -2
22 | C=C1C(=CC=C2CCC[C@@]3(C)[C@H]2CC[C@H]3C(C)C=CC(C)C(C)C)CC(O)CC1O (some centres not stated) | 0.932 (inactive) | 0.78 | 7360 | 7890 | -0.45 (inactive) | 1.18
23 | CC(NC(=O)Cc1cc(F)cc(F)c1)C(=O)NC1C(=O)N(C)c2ccccc2-c2ccccc21 (configuration not stated) | 0.913 (inactive) | 0.674 | 8480 | 9280 | -0.38 (inactive) | 1.69
24 | COc1ccc2cc1Oc1ccc(cc1)CC1c3cc(c(OC)cc3CCN1C)Oc1c(OC)c(OC)cc3c1C(C2)N(C)CC3 (configuration not stated) | 0.908 (inactive) | 0.992 | 6590 | 7260 | -0.603 (inactive) | -0.273
25 | CCc1cc2c(cc1CC)CC(NCC(O)c1ccc(O)c3[nH]c(=O)ccc13)C2 (configuration not stated) | 1.01 (inactive) | 0.491 | 7460 | 7410 | -0.199 (inactive) | -0.118
26 | Cc1cnc(NC(=O)Nc2cc(Br)c(C)cc2OCC2CNCCO2)cn1 (configuration not stated) | 1.11 (inactive) | 0.742 | 1910 | 1730 | 0.916 (inactive) | -0.0359
27 | CCC(C)[C@H]1O[C@]2(CCC1C)CC1C[C@@H](CC=C(C)C(O[C@H]3CC(OC)C(O[C@H]4CC(OC)C(O)C(C)O4)C(C)O3)C(C)C=CC=C3CO[C@@H]4C(O)C(C)=C[C@H](C(=O)O1)[C@]34O)O2 (some centres not stated) | 1.18 (inactive) | 0.443 | 3750 | 3170 | -0.0305 (inactive) | 0.298
